hgDAF12 agonist: activates the H. glycines DAF-12 receptor ligand-binding domain | HEK293 GAL4-hgDAF12 UAS-luciferase reporter, agonist luminescence; normalized to butyrate control | activation, % at 6.8 µM | actives 1.8% (n = 370,000);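 active means activation above a cutoff set at the mean of all screened compounds plus 3 SD, cut at about 10% in these data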
AHR act: human AHR activation. P35869. AHR-responsive luciferase reporter cells, luminescence. activation, % at 5 µM. actives 2.5% (n = 320,000); in the data active means activation above about 47%
DAX1 inh-1: inhibits human nuclear receptor DAX1; HEK293 Gal4-DAX1 luciferase reporter, luminescence; inhibition, % at 6.75 µM; actives 0.99% (n = 340,000); AID 504766;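 active means inhibition above the mean over all tested compounds plus 3 SD, cut at about 4.2% in these data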;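 further: inhibition shows as a rise in luminescence from relieved DAX1 repression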
Target sequence (P51843 207-470 limits assumed): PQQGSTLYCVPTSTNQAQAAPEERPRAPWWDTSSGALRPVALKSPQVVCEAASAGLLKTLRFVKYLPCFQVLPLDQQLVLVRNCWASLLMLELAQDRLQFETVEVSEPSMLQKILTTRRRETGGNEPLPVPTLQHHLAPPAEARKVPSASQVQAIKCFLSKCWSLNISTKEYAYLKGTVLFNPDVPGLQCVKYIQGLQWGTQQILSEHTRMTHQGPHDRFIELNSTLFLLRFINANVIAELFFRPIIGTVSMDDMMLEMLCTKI
hcDAF-12 act: activates DAF-12 receptor from parasite H. contortus | activation, % at 6.8 µM | actives 1.4% (n = 370,000) | HEK293 hcDAF-12 lit1-tk-luc reporter, luminescence; 0% DMSO, 100% Δ7-dafachronic acid;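 active means activation above the mean of all tested compounds plus 3 SD, cut at about 5.5% in these data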
DAX1 inh-2: blocks DAX1 repression of SF-1 activated StAR promoter; HEK293T StAR-luciferase reporter, SF-1/DAX-1 repression relief; actives 1.1% (n = 370,000); inhibition, % at 6.8 µM;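 active means inhibition above the mean over all tested compounds plus 3 SD, cut at about 3.6% in these data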;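 further: higher inhibition means more luminescence from relief of DAX-1 repression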
ssDAF-12 act: S. stercoralis DAF-12 activation, primary screen. HEK293 ssDAF-12/GRIP1 lit1-tk-luc reporter, luminescence; % of 3 µM dafachronic acid response. actives 1% (n = 370,000). activation, % at 6.8 µM. AID 652126;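 active means activation above the mean over all tested compounds plus 3 SD, cut at about 0.9% in these data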
Each line names hits and unclear results; the compound was inactive in the other large screens. Hits are enriched below; roughly 5.7% of the tested compounds scored in any of these assays.

Cc1cccc2c1cnn2C(=O)Nc1ccccc1Br	none
Cc1ccc(N2C(=O)N(CC(=O)Nc3ccc(C)cc3[N+](=O)[O-])C(=O)C2C)cc1 (stereo not drawn)	DAX1 inh-2 3.6
Cc1ccc(NC2c3ccccc3C(=O)N2c2cccnc2)cc1 (stereo not drawn)	DAX1 inh-1 5.5
COc1ccc(/C=C/c2c(-c3cccc(C)c3)oc3ccc(N4CCOCC4)cc23)cc1	AHR act 62
COCc1cc(=O)[nH]c(Nc2nc3ccc(C)cc3o2)n1	AHR act 48
CCCCCCn1cc(CN2CC(N(C)CC)CS2(=O)=O)nn1 (stereo not drawn)	DAX1 inh-2 3.7 (no result: AHR act, DAX1 inh-1)
CCn1c(SCC(=O)N2CCN(c3ccccc3)CC2)nc2c([nH]c3ccccc32)c1=O	AHR act 54.4, ssDAF-12 act 1.2
COc1cc(C)ccc1OCc1cc(C(=O)NC(C)Cn2cncn2)no1 (stereo not drawn)	hgDAF12 agonist 11.1
COC(=O)C1=C(C)NC(C)=C(C(=O)OC)C1c1ccc2ccccc2n1	none
O=C(CN1C(=O)NC2(CCCCCCC2)C1=O)NCc1ccc(Cl)cc1	none
CC1(C)CCc2c([nH]c3ccccc3c2=O)O1	DAX1 inh-1 5.5
N#Cc1c(C(F)(F)F)cc(-c2ccccc2)nc1SCCN1CCOCC1	AHR act 55
Cc1c(NC2=C(Cl)C(=O)N(c3ccccc3Cl)C2=O)c(=O)n(-c2ccccc2)n1C	ssDAF-12 act 0.9
Cc1cccc2c1nc(-c1ccccc1)n1nnnc21	AHR act 57
O=c1sc(Nc2ccccc2)nc2ccsc12	hcDAF-12 act 6.2
COc1ccc(-c2cc(=O)oc3c(C)c(OCC(=O)Nc4cccnc4)ccc23)cc1	none
COCCOC(=O)c1[nH]c2c(c1C)C(=O)C(C(=O)OC)C(C)C2 (stereo not drawn)	hgDAF12 agonist 10
C=CCOc1nc(-c2ccccc2Cl)nc2ccccc12	ssDAF-12 act 1.4
COCc1[nH]nc2c1C(c1ccc(F)cc1)N(c1ccc(OC)cc1)C2=O (stereo not drawn)	none (no result: AHR act, DAX1 inh-1)
COc1cc2c(cc1NC(=O)CN1CCN(S(=O)(=O)c3ccc(C)cc3)CC1)oc1ccccc12	none
O=C(Nc1cccnc1)c1ccc(N2CCCC2)c([N+](=O)[O-])c1	DAX1 inh-1 5.2
Cn1c(CN2CCN(S(C)(=O)=O)CC2)nc2cc([N+](=O)[O-])ccc21	none
COc1cccc2c1C(=N)c1c(O)c3c(c(O)c1C2=O)CC(O)(C(C)=O)CC3OC1CC(N)C(O)C(C)O1 (stereo not drawn)	none (no result: hgDAF12 agonist, AHR act, hcDAF-12 act, DAX1 inh-2, ssDAF-12 act)
CCOC(=O)CC(=O)c1sc2c(c1N)c(=O)[nH]c(=O)n2-c1ccc(OC)cc1	DAX1 inh-1 4.3
Cc1cc(C)cc(NC(=O)N2CCCN(c3c(Cl)cncc3Cl)CC2)c1	ssDAF-12 act 1.8
COc1ccc(Sc2cccc(Cl)c2)c(C(=O)O)c1	none (no result: AHR act, DAX1 inh-1)
O=C1NC[C@H](CCCCN2C[C@H](Cc3ccccc3)N(CCc3ccc(O)cc3)C(=O)C2=O)N(CCc2ccccc2)C1=O	none (no result: AHR act, DAX1 inh-1)
N=C1SC(c2ccccc2)C(=O)N1c1ncc(Cc2ccccc2)s1 (stereo not drawn)	hgDAF12 agonist 12.5
N#CC1=C(N)NC(SCC(=O)c2ccc(Br)cc2)=C(C#N)C12CCCCC2	none
CN(c1ccc(C(=O)N2CCN(Cc3ccccc3)CC2)cc1)S(=O)(=O)c1ccccc1	none
Fc1ccc(-c2csc(-c3cccnc3)n2)cc1F	AHR act 68
COc1ccc(/C=C/c2nc(N)nc(-c3ccccc3O)n2)cc1	AHR act 59
COc1cc(CN2CCN(c3ncc(Cc4ccccc4)cn3)CC2)cc(OC)c1	none (no result: AHR act, DAX1 inh-1)
COc1cccc(-c2nnc3sc(-c4ccco4)nn23)c1	DAX1 inh-1 4.2
O=C(Nc1cccc([N+](=O)[O-])c1)C1COc2ccccc2O1 (stereo not drawn)	none
O=C(Nc1ccc2c(c1)OCO2)C1CC(=O)N(c2cccc(Cl)c2)C1 (stereo not drawn)	none
COc1ccc(-c2csc(/C=C/c3ccc4c(c3)OCO4)n2)cc1OC	AHR act 54
COC(=O)c1sc2nc(CSc3nc4ccc(C)cc4[nH]3)[nH]c(=O)c2c1C	hcDAF-12 act 6.1
CCN(CC)CCn1c2c(c(SCC(=O)Nc3ccc4c(c3)OCCO4)nc1=O)CCCC2	none
CCN(CC)S(=O)(=O)c1cccc(C(=O)NC(C(=O)NNC(=O)c2ccccc2F)C(C)C)c1 (stereo not drawn)	none (no result: AHR act)
COc1ccc(C)c2sc(N(CCN(C)C)C(=O)/C=C/c3cccs3)nc12	hcDAF-12 act 6.1, ssDAF-12 act 1.2
O=C1C(=Cc2cccc(Cl)c2)CCc2ccccc21	none (no result: AHR act, DAX1 inh-1)
C#CCNC(=O)C[C@H]1C[C@@]2(C(=O)OC)C(=C[C@H](C3CCCC3)O[C@@H]2C)N(Cc2cccc3ccccc23)C1=O	none (no result: AHR act, DAX1 inh-1)
CCCCNC(=O)C1(C)CCC(=O)N1CCc1c[nH]c2ccccc12 (stereo not drawn)	none (no result: AHR act, DAX1 inh-1)
CN(C)S(=O)(=O)c1cccc(C(=O)NCCc2ccccc2)c1	hcDAF-12 act 6.0, DAX1 inh-2 3.8
CCc1ccc(NC(=O)c2ccccc2NC(=O)C2CCCO2)cc1 (stereo not drawn)	hgDAF12 agonist 12.9
COc1cccc(/C=N/NC(=O)CCn2c3ccccc3c3ccccc32)c1	AHR act 73, ssDAF-12 act 1.4
COc1ccccc1NC(=O)c1csc2c1CCC(C)C2 (stereo not drawn)	AHR act 55
Cc1ccc(C(=O)CSc2nnc(-c3snnc3C)n2C2CC2)cc1	none
Nc1ccc2c(c1)C/C(=C/c1ccco1)C2=O	none
COc1ccccc1N1CCN(S(=O)(=O)CCNC(=O)Cc2ccc(F)cc2)CC1	none
CC(Oc1ccc(Br)cc1)c1nc2c3ccccc3nc(=S)n2[nH]1 (stereo not drawn)	none
CCn1cc([N+](=O)[O-])c(C(=O)NCc2ccc3c(c2)OCO3)n1	DAX1 inh-1 4.9
COC(=O)c1ccccc1NC(=O)C1CCN(c2ncnc3c2nc2n3CCCCC2)CC1	DAX1 inh-1 4.8
COc1ccc(/C(C)=N/N2C(=O)c3ccccc3NC2c2ccc(O)c(OC)c2)cc1 (stereo not drawn)	none
COC(=O)[C@]12C[C@H](CC(=O)NCc3cccc(C(F)(F)F)c3)C(=O)N(Cc3ccco3)C1=C[C@H](C(C)(C)C)O[C@@H]2C	none (no result: AHR act, DAX1 inh-1)
O=C(Nc1nccs1)c1ccc([N+](=O)[O-])cc1	ssDAF-12 act 1.2
CC(=O)N1C[C@H]2CON(C)[C@H]2C[C@H]1c1ccccc1Br	ssDAF-12 act 1.1 (no result: AHR act)
CCOc1ccc(CCNC(=O)COC(=O)c2oc3ccccc3c2COC)cc1OCC	none
COC(=O)N/N=C/c1cn(Cc2ccccc2F)c2ccccc12	AHR act 58
Cc1ccc(S(=O)(=O)N[C@H](C(=O)N2CCC(C(=O)N[C@@H](CC(=O)O)C(=O)O)CC2)C(C)C)cc1	DAX1 inh-1 8.8
C[C@H]1[C@@H](NC(=O)/C=C/c2ccccc2)CC[C@@]23CCCN2C(=O)CCC[C@@H]13	none (no result: AHR act, DAX1 inh-1, DAX1 inh-2)
COCCCNC(=O)c1nnn2c1nc(N)c1cc(Cl)ccc12	none (no result: AHR act, DAX1 inh-1)
COc1ccc(N(C(=O)c2cccc([N+](=O)[O-])c2)S(=O)(=O)c2cccs2)cc1	DAX1 inh-1 5.1
C[C@@H]1[C@H](c2ccccc2)OC(O)([C@H](Cc2ccccc2)NC(=O)OC(C)(C)C)CN1C (stereo partly drawn)	none (no result: AHR act, DAX1 inh-1, DAX1 inh-2)
